Measured values as given in the supplement of paper PMC8728848.
About 410 targets per protein were measured; listed, in parts, are those with the strongest signals and a random draw of the rest.

Legend:
Experiment in all cases: glycan array binding signal (z-score within array); higher = stronger binding
Details in all cases: glycan notation: IUPAC condensed, linker removed; mutation: D22R
[1] = molecular target: Fuc(a1-2)Gal(b1-3)GlcNAc(b1-3)GalNAc
Summary of the method: (§1)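 Glycan array data came from 3228 arrays in the Consortium for Functional Glycomics database, and only arrays with an available protein sequence were kept. Glycan names were put into IUPAC-condensed notation, and columns mapping to the same glycan were averaged. The binding signal is a within-array Z-score, averaged across arrays of one protein sequence run at different concentrations or buffers and across linkers. A negative Z-score can be read as non-binding.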

[2] = molecular target: Fuc(a1-2)Gal(b1-3)[Fuc(a1-4)]GlcNAc(b1-2)Man(a1-3)[Fuc(a1-2)Gal(b1-3)[Fuc(a1-4)]GlcNAc(b1-2)Man(a1-6)]Man(b1-4)GlcNAc(b1-4)[Fuc(a1-6)]GlcNAc(b1-4)[Fuc(a1-6)]GlcNAc
Summary of the method: as §1

Fuc(a1-2)Gal(b1-4)GlcNAc = molecular target: Fuc(a1-2)Gal(b1-4)GlcNAc
Summary of the method: as §1

[3] = molecular target: Fuc(a1-2)Gal(b1-4)GlcNAc(b1-2)Man
Summary of the method: as §1

[4] = molecular target: Fuc(a1-2)[Gal(a1-3)]Gal(b1-4)GlcNAc(b1-3)GalNAc
Summary of the method: as §1

[5] = molecular target: Fuc(a1-2)[GalNAc(a1-3)]Gal(b1-3)GalNAc(b1-3)Gal(a1-4)Gal(b1-4)Glc
Summary of the method: as §1

[6] = molecular target: Fuc(a1-2)[GalNAc(a1-3)]Gal(b1-4)Glc
Summary of the method: as §1

[7] = molecular target: Fuc(a1-2)[GalNAc(a1-3)]Gal(b1-4)GlcNAc(b1-3)Gal(b1-4)GlcNAc
Summary of the method: as §1

[8] = molecular target: Fuc(a1-3)[Gal(b1-4)]GlcNAc6S
Summary of the method: as §1

Gal(a1-2)Gal = molecular target: Gal(a1-2)Gal
Summary of the method: as §1

Gal(b1-3)Gal = molecular target: Gal(b1-3)Gal
Summary of the method: as §1

Gal(b1-3)GalNAc(b1-3)Gal = molecular target: Gal(b1-3)GalNAc(b1-3)Gal
Summary of the method: as §1

[9] = molecular target: Gal(b1-3)GlcNAc(b1-3)Gal(b1-4)GlcNAc(b1-2)[Gal(b1-3)GlcNAc(b1-3)Gal(b1-4)GlcNAc(b1-6)]Man(a1-6)[Gal(b1-3)GlcNAc(b1-3)Gal(b1-4)GlcNAc(b1-2)Man(a1-3)]Man(b1-4)GlcNAc(b1-4)[Fuc(a1-6)]GlcNAc
Summary of the method: as §1

[10] = molecular target: Gal(b1-3)GlcNAc(b1-3)Gal(b1-4)GlcNAc(b1-3)Gal(b1-4)GlcNAc(b1-2)[Gal(b1-3)GlcNAc(b1-3)Gal(b1-4)GlcNAc(b1-3)Gal(b1-4)GlcNAc(b1-6)]Man(a1-6)[Gal(b1-3)GlcNAc(b1-3)Gal(b1-4)GlcNAc(b1-3)Gal(b1-4)GlcNAc(b1-2)Man(a1-3)]Man(b1-4)GlcNAc(b1-4)[Fuc(a1-6)]GlcNAc
Summary of the method: as §1

[11] = molecular target: Gal(b1-4)GlcNAc(a1-6)Gal(b1-4)GlcNAc
Summary of the method: as §1

[12] = molecular target: Gal(b1-4)GlcNAc(b1-2)Man(a1-3)[GlcNAc(b1-2)Man(a1-6)]Man(b1-4)GlcNAc(b1-4)GlcNAc
Summary of the method: as §1

[13] = molecular target: Gal(b1-4)GlcNAc(b1-2)Man(a1-6)[GlcNAc(b1-2)Man(a1-3)]Man(b1-4)GlcNAc(b1-4)GlcNAc
Summary of the method: as §1

[14] = molecular target: Gal(b1-4)GlcNAc(b1-3)Gal(b1-3)GalNAc
Summary of the method: as §1

[15] = molecular target: Gal(b1-4)GlcNAc(b1-3)Gal(b1-4)GlcNAc(b1-2)Man(a1-3)[Gal(b1-4)GlcNAc(b1-3)Gal(b1-4)GlcNAc(b1-2)Man(a1-6)]Man(b1-4)GlcNAc(b1-4)GlcNAc
Summary of the method: as §1

[16] = molecular target: Gal(b1-4)GlcNAc(b1-3)Gal(b1-4)GlcNAc(b1-2)[Gal(b1-4)GlcNAc(b1-3)Gal(b1-4)GlcNAc(b1-6)]Man(a1-6)[Gal(b1-4)GlcNAc(b1-3)Gal(b1-4)GlcNAc(b1-2)Man(a1-3)]Man(b1-4)GlcNAc(b1-4)[Fuc(a1-6)]GlcNAc
Summary of the method: as §1

[17] = molecular target: Gal(b1-4)GlcNAc(b1-3)Gal(b1-4)GlcNAc(b1-3)Gal(b1-4)GlcNAc(b1-2)Man(a1-3)[Gal(b1-4)GlcNAc(b1-3)Gal(b1-4)GlcNAc(b1-3)Gal(b1-4)GlcNAc(b1-2)Man(a1-6)]Man(b1-4)GlcNAc(b1-4)GlcNAc
Summary of the method: as §1

[18] = molecular target: Gal(b1-4)GlcNAc(b1-3)Gal(b1-4)GlcNAc(b1-3)Gal(b1-4)GlcNAc(b1-2)[Gal(b1-4)GlcNAc(b1-3)Gal(b1-4)GlcNAc(b1-3)Gal(b1-4)GlcNAc(b1-6)]Man(a1-6)[Gal(b1-4)GlcNAc(b1-3)Gal(b1-4)GlcNAc(b1-3)Gal(b1-4)GlcNAc(b1-2)Man(a1-3)]Man(b1-4)GlcNAc(b1-4)[Fuc(a1-6)]GlcNAc
Summary of the method: as §1

[19] = molecular target: Gal(b1-4)GlcNAc(b1-3)Gal(b1-4)GlcNAc(b1-3)[Gal(b1-4)GlcNAc(b1-3)Gal(b1-4)GlcNAc(b1-6)]GalNAc
Summary of the method: as §1

[20] = molecular target: Gal(b1-4)GlcNAc(b1-3)Gal(b1-4)GlcNAc(b1-6)[Gal(b1-3)]GalNAc
Summary of the method: as §1

[21] = molecular target: Gal(b1-4)GlcNAc(b1-6)Gal(b1-4)GlcNAc
Summary of the method: as §1

[22] = molecular target: Gal3S(b1-4)[Fuc(a1-3)]GlcNAc
Summary of the method: as §1

B1: MpL2 (Macrolepiota procera) (protein)
chain: MSTQVSSGQTYKITNVKAGTVIRLSGEDNKSIIGYPYHSGKNQQWTFNWTGKAWTLRSASSGSYLGIEGTPADGTRLVAVNDPFEWHIWRDEANENAFRIFVPFTNYNLDLSGYGDTTPGTPVQLWWTWEGLHQTWTIDRP
glycan array binding signal (z-score) [1]: -0.233 | glycan array binding signal (z-score) [2]: 0.051 | glycan array binding signal (z-score) (Fuc(a1-2)Gal(b1-4)GlcNAc): -0.202 | glycan array binding signal (z-score) [3]: 0.129 | glycan array binding signal (z-score) [4]: 0.092 | glycan array binding signal (z-score) [5]: -0.533 | glycan array binding signal (z-score) [6]: -0.092 | glycan array binding signal (z-score) [7]: -0.256 | glycan array binding signal (z-score) [8]: 0.212 | glycan array binding signal (z-score) (Gal(a1-2)Gal): -0.294 | glycan array binding signal (z-score) (Gal(b1-3)Gal): 0.078 | glycan array binding signal (z-score) (Gal(b1-3)GalNAc(b1-3)Gal): -0.315 | glycan array binding signal (z-score) [9]: 10.4 | glycan array binding signal (z-score) [10]: 10.8 | glycan array binding signal (z-score) [11]: 4.13 | glycan array binding signal (z-score) [12]: -0.978 | glycan array binding signal (z-score) [13]: -0.42 | glycan array binding signal (z-score) [14]: -0.633 | glycan array binding signal (z-score) [15]: 2.6 | glycan array binding signal (z-score) [16]: 2.5 | glycan array binding signal (z-score) [17]: 2.57 | glycan array binding signal (z-score) [18]: 2.85 | glycan array binding signal (z-score) [19]: 2.76 | glycan array binding signal (z-score) [20]: 1.3 | glycan array binding signal (z-score) [21]: -1.1 | glycan array binding signal (z-score) [22]: -0.293
